Data reported in PubChem BioAssay (NCATS).
Inconclusive results are not listed. Where a call stands in place of a potency, no number is given. Calls of active or inactive are those of the source. Calls follow the shape of the full dose curve.

target: Atrial natriuretic peptide receptor 1 (Homo sapiens) (UniProt P16066); test: Natriuretic polypeptide receptor (hNpr1) antagonism - Pilot CMLD screen (AID 1347052); conditions: HEK293 hNpr1 GloSensor cGMP luminescence, ANP-stimulated; series mostly up to 9.22 µM;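 also: cGMP level read as GloSensor luciferase luminescence after agonist stimulation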
Sequence (P16066 whole entry, looked up): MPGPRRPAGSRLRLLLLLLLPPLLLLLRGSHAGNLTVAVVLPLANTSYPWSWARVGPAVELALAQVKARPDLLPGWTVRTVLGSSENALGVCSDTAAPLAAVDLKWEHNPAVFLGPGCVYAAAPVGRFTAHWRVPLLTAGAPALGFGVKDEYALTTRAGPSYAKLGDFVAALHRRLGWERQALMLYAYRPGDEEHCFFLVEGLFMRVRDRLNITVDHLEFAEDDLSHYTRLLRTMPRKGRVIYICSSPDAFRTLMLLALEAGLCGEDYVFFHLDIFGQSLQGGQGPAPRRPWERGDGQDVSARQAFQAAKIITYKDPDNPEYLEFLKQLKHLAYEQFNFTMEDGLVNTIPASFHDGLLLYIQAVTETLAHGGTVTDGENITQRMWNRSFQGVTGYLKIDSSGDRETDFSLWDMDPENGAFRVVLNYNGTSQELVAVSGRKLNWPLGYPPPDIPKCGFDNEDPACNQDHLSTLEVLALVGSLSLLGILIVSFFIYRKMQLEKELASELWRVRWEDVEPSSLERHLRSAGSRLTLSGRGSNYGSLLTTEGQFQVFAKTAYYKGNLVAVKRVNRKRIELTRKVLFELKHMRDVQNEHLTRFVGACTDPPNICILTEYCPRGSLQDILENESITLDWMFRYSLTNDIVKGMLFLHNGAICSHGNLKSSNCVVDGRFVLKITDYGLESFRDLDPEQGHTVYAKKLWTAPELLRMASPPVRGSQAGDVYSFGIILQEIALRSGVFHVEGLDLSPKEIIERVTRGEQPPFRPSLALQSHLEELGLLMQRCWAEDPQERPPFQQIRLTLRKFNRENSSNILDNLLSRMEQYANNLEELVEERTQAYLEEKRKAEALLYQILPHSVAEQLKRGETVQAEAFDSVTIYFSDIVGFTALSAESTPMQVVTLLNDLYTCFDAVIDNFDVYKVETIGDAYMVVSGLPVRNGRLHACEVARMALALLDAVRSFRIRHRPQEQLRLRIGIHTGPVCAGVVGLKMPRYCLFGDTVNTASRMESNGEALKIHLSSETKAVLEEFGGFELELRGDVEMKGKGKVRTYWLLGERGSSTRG
Potency is read from the fitted curve at half-maximal effect.

SMILES	Potency
COc1ccc2c(c1)[C@H](C=Cc1ccccc1)[C@@H]([C@H](O)CO)O2	inactive
CCOC(=O)CCN1C(=O)[C@@H]2[C@H]3[C@H](O)[C@H](O)CC(=NNC(=O)OCc4ccccc4)[C@@H]3CC[C@H]2C1=O	inactive
CC(CCC(=O)OC[C@H]1O[C@H](C#Cc2ccccc2)C=C[C@H]1Oc1ccc(C)cc1)=NO[C@@H](C)CN1CCCCc2nc(C)c(C)cc21	inactive
COC(=O)N1[C@H]2CC[C@@]3(C)C=C(C)O[C@]1(C)C3c1ccccc12	inactive
O=C(NN=C1C[C@@H](O)[C@H](O)[C@H]2[C@@H]3C(=O)N(C[C@@H]4CCCO4)C(=O)[C@@H]3CC[C@H]12)OCc1ccccc1	inactive
C=CCN1C(=O)CC[C@@]23C1=NC(C(=O)OC)=C(C(=O)OC)[C@@H]2N(CC=C)c1ccccc13	2370 nM (active)
CC(C)CON=C1C[C@@H](O)[C@@H](O)[C@@H]2[C@H]3C(=O)N(Cc4ccc5c(c4)OCO5)C(=O)[C@@H]3CC[C@@H]12	inactive
CC(=O)OC[C@H]1O[C@H](CCON=C(C)CCN2CCCCc3nc(C)c(C)cc32)C=C[C@H]1OC(C)=O	inactive
C=CCC(Nc1ccc(OC)cc1)(C(=O)OCC)c1ccccc1 (centres undefined)	inactive
C=CCN1c2ccccc2[C@]23CCC(=O)N(Cc4ccco4)C2=NC(C(=O)OC)=C(C(=O)OC)[C@H]13	inactive
COC(=O)N1C(C)=Cc2ccccc2C1CC(C)=O (centres undefined)	inactive
COC(=O)CCC(=O)OC1(C)C(=O)C=C2C=C(C3CC3)N(Cc3ccco3)C=C2C1=O (centres undefined)	inactive
COc1ccc2c(c1)[C@@]1(OCCC=C[C@@H]1C)C(=O)N2Cc1ccc(Br)cc1	inactive
C=CCCCN1C=C(C(=O)OCC)C(c2ccccc2)NC1=O (centres undefined)	inactive
COC(=O)C1=C(C)N(Cc2ccccc2)C(=O)NC1c1cccc(C(F)(F)F)c1 (centres undefined)	inactive
C#CCCOC(=O)N1C2=NC(C(=O)OC)=C(C(=O)OC)[C@@H]3Nc4ccccc4[C@]23C[C@H]1C(=O)OC	inactive
COC(=O)C1=C(C)C(=O)[C@]2(O)c3ccccc3N(C)[C@]12C	inactive
CCC(=O)OC1(C)C(=O)C=C2C=C(c3ccsc3)OC=C2C1=O (centres undefined)	inactive
CC(CCN1CCCc2nc(C)c(C)cc21)=NO[C@@H](C)c1cc(-c2c(C)cc(C)cc2C)no1	inactive
COC[C@@H](OC(C)=O)[C@H]1OCc2ccccc2[C@@H]1C=Cc1ccccc1	inactive
CC#CCC1(C(=O)OC)C(=O)NC[C@H]1c1ccccc1 (some centres undefined)	inactive
C=CC1=C2C=C(C3CC3)N(CCOC)C=C2C(=O)C(C)(OC(=O)c2ccco2)C1=O (centres undefined)	inactive
CCN(CC)CC(O)CN1CCCCc2nc(C)c(C)cc21 (centres undefined)	inactive
C=CC[C@@H]1C=C[C@H](ON=C(C)CCN2CCCCc3nc(C)c(C)cc32)[C@H](CO)O1	inactive
